# Source: PubChem BioAssay
# A number with no mark means an inactive call. Active and inactive are the calls of the source. Cut-off read from the data, not from the text of the source, unless noted: active = inhibition above about 28%; inactive = the rest.
# Key:
# [1] = StAR promoter reporter inhibitors, counter-screen for LRH-1 inverse agonist project, cell-based, luminescence, high throughput (AID 651611); conditions: StAR promoter luciferase reporter counterscreen, at 3.6 µM, active compounds read high
# [2] = biological target: Nuclear receptor subfamily 5 group A member 2 (Homo sapiens) (UniProt O00482); test: NR5A2 activity suppression in reporter cells – cell-based, luminescence, confirmation (AID 651613; in the data active = inhibition above about 42%;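 note: HEK293T cells co-transfected with LRH-1 and StAR promoter luciferase reporter; 0% = vehicle wells and 100% = parental cells lacking receptor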); conditions: cell-based LRH-1 luciferase reporter, inverse agonism; at 3.6 µM; active compounds read high
# Nuclear receptor subfamily 5 group A member 2 (Homo sapiens), sequence (O00482 whole entry, looked up): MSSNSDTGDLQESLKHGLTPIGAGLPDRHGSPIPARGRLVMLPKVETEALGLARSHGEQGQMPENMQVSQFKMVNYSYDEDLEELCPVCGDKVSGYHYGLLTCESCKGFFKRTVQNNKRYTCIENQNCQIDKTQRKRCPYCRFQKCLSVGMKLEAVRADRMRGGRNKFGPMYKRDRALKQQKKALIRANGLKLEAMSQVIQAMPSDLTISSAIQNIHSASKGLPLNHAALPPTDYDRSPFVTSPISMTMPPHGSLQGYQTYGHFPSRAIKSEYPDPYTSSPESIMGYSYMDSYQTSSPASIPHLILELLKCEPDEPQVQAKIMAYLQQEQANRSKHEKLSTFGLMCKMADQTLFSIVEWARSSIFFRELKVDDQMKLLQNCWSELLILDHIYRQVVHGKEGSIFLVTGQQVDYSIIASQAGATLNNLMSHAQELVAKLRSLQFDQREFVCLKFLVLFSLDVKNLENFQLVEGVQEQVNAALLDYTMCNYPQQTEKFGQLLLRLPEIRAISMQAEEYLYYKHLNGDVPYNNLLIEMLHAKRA
# [3] = biological target: Steroidogenic factor 1 (Homo sapiens) (UniProt Q13285); test: inverse agonism at SF1 nuclear receptor – cell-based, luminescence, high throughput, counter-screen for LRH-1 inverse agonist project (AID 651614; in the data active = inhibition above about 44%;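 note: cells cotransfected with StAR promoter reporter and SF1 expression vector; 0% = vehicle on cells with receptor and 100% = vehicle on cells lacking receptor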); conditions: cell-based SF1 luciferase reporter, at 3.6 µM, active compounds read high
# Steroidogenic factor 1 (Homo sapiens), sequence (Q13285 whole entry, looked up, the tested form may be a part): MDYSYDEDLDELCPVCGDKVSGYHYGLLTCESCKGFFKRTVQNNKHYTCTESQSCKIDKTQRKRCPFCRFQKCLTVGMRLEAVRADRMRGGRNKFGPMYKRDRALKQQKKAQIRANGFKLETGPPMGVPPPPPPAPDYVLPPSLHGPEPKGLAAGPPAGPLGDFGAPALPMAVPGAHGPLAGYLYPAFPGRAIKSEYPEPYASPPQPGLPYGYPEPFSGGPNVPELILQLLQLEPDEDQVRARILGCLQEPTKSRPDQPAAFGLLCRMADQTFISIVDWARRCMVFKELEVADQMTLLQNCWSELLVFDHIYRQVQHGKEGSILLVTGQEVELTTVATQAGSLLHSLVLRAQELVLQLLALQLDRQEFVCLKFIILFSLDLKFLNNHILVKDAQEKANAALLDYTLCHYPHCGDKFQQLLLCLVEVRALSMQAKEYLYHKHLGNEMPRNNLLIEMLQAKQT
# [4] = compounds suppressing VP16-driven luciferase signal – cell-based, luminescence, high throughput, counter-screen for LRH-1 inverse agonist project (AID 651615; in the data active = inhibition above about 33%); conditions: Gal4-VP16 luciferase reporter cells, at 3.6 µM, active compounds read high
Compound,inhibition [1],inhibition [2],inhibition [3],inhibition [4]
Cc1ccc(NC(=O)CNNC(=O)c2cccc([N+](=O)[O-])c2)cc1[N+](=O)[O-],2.1%,34.6%,31.3%,-5.02%
c1ccc(C2=Nn3c(nnc3-c3n[nH]c4c3CCC4)SC2)cc1,47.6% (active),50.8% (active),40.7%,-147%
O=C(c1cc(COc2cccc3cnccc23)on1)N1CCCC(CCCO)C1 (stereo unspecified),35.4% (active),66.4% (active),70.5% (active),63.5% (active)
CCOC(=O)c1cc(C#N)c(N2CCCCC2)nc1-c1ccccc1,8.89%,53.8% (active),40.6%,-5.07%
CC(=O)Nc1ccc(NC(=O)CSc2nnnn2C2CCCCC2)cc1,17%,57.9% (active),44.5% (active),-1.05%
CCc1ccccc1NC(=O)CSc1nnc([C@@H](NC(=O)OC(C)(C)C)C(C)CC)o1 (stereo partly specified),-3.97%,39.5%,30.1%,4.95%
COc1cc(C(=O)NC2CCN(C)CC2)ccc1Nc1ncc2c(n1)N(C1CCCCC1)CCC(=O)N2C,60.6% (active),54.4% (active),40%,-159%
N#Cc1c2c(c(NCCOCCO)n3c1nc1ccccc13)CCCC2,4.14%,40.5%,31.7%,-0.15%
Oc1c(Cl)cc(CN2CCOCC2)c2cccnc12,4.86%,18.4%,6.83%,-5.55%
